WRN inhibitor: qHTS for Inhibitors of WRN Helicase. Potency, µM (series often up to 114 µM), actives largely listed as inhibitors. WRN helicase unwinding, fluorescent forked duplex, kinetic. 360,000 compounds, 0.46% hits. Bifunctional 3'-5' exonuclease/ATP-dependent helicase WRN (Homo sapiens), Q14191. AID 651768, 2012; note: nearly all actives have a fitted effect of over 55% in size
Target sequence (Q14191 whole entry, looked up): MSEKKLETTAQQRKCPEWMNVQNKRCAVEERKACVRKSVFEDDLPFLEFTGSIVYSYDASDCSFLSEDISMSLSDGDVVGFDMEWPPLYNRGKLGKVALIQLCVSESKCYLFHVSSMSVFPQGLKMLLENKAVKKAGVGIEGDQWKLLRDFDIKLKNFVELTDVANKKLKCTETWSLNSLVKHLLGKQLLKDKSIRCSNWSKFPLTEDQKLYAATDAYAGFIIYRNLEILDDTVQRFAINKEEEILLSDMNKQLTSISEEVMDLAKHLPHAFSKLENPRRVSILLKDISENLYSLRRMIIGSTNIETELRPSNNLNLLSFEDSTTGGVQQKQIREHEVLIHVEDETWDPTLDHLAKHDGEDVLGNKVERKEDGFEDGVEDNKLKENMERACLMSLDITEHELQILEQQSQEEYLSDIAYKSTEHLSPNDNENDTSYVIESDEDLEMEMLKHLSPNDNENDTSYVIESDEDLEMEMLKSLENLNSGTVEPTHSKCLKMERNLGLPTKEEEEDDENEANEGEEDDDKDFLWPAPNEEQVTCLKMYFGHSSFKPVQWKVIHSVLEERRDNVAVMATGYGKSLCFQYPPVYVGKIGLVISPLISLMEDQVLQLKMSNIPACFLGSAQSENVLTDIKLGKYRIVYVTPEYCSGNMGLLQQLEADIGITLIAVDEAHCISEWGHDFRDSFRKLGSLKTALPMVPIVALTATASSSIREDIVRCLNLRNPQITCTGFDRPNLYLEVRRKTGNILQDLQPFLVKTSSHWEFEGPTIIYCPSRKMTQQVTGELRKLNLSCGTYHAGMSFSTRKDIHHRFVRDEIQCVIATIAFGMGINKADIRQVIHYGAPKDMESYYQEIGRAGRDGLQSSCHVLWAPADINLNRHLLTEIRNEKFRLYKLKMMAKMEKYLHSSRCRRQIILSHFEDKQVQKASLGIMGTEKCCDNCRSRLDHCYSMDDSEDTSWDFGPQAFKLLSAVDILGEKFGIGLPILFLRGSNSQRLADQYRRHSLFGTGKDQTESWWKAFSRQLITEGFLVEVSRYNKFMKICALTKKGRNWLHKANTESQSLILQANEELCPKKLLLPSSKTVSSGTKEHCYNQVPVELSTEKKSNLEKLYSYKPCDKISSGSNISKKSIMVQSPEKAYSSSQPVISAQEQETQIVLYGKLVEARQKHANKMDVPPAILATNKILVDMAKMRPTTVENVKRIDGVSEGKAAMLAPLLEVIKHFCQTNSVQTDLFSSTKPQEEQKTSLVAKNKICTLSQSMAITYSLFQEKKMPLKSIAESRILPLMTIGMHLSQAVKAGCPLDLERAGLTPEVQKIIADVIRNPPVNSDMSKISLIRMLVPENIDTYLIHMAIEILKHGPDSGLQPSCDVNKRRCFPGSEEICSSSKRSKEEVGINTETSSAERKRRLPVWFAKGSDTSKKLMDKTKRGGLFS
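Screening of the MLSMR collection measured strand separation of a quenched forked DNA duplex (100 nM) by 20 nM WRN with 2 mM ATP, all final. Compounds were preincubated with enzyme 15 min at room temperature.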
Pol kappa inh-1: qHTS for Inhibitors of Polymerase Kappa; AID 588579, 2011; Potency, µM (titrated, usually from 107 µM), usual class: inhibitors; purified Pol kappa, fluorescent DNA synthesis assay, 10 min; DNA polymerase kappa (Homo sapiens), Q9UBT6; 400,000 compounds, 0.53% hits
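Readout: fluorescence, taken kinetically at 0 and 10 min. Conditions: 10 nM Pol kappa, 15 min RT compound preincubation, 50 nM substrate final. Controls: enzyme-free buffer wells.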
Pol iota inh: qHTS for Inhibitors of Polymerase Iota; DNA polymerase iota (Homo sapiens), Q9UNA4; Pol iota fluorescent replication assay, 10 min; Potency, µM (titrated, usually from 115 µM), usual class: inhibitors; 390,000 compounds, 1% hits; AID 588590, 2011
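Fluorescent replication assay read twice, at 0 min and 10 min after adding 50 nM (final) substrate. Enzyme (10 nM) and compounds were first incubated 15 min at room temperature; enzyme-free buffer wells were negative controls.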
Pol beta inh: qHTS Assay for Inhibitors of DNA Polymerase Beta. 340,000 compounds, 1.3% hits. Pol beta primer extension/strand displacement, fluorescence kinetic. Potency, µM (highest dose often 114 µM), most hits filed as inhibitors
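Preincubation: enzyme (10 nM) with compound, 15 min, RT. Reaction: substrate added to 50 nM final. Reads: 0 and 10 min. Analysis: normalized, Hill fit.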
Pol eta inh-1: qHTS for Inhibitors of Polymerase Eta | Potency, µM (titrated, usually from 114 µM), usual class: inhibitors | recombinant Pol eta, fluorescent DNA replication assay | DNA polymerase eta (Homo sapiens), Q9Y253 | AID 588591, 2011 | 390,000 compounds, 1.2% hits
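Pol eta (10 nM) was preincubated with compounds for 15 min at room temperature, after which fluorescent replication substrate (50 nM final) was added to start the reaction. Fluorescence was read kinetically at 0 and 10 min.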
GALK confirm: Confirmation Assay for Inhibitors of Human Galactokinase (GALK); shares compounds with Pol eta inh-1; AID 2015, 2009; 150 compounds, 70% hits; purified GALK, Kinase-Glo ATP depletion luminescence; Potency, µM (highest dose often 115 µM), hits mostly inhibitors
Redox cycling: Confirmatory Assay for Inhibitors of Human Galactokinase (GALK): Phenol-HRP redox assay counterscreen; Phenol red-HRP H2O2 redox cycling, absorbance 600 nm; 150 compounds, 40% hits; Potency, µM (doses to about 115 µM), usual class: inhibitors; shares compounds with Pol eta inh-1; AID 2035, 2009
HEK293 tox: Secondary Assay for Inhibitors of Human Galactokinase (GALK): HEK-293 Cell Viability Assay; shares compounds with Pol eta inh-1; HEK-293 viability, ATP luminescence (CellTiter-Glo), 24/48 h; Potency, µM (top dose mostly 46.1 µM), most hits filed as inhibitors; 170 compounds, 10% hits; AID 2547, 2010
Pol kappa inh-2: qHTS for Inhibitors of Polymerase Kappa: Confirmatory Assay for Cherry-picked Compounds | shares compounds with Pol eta inh-1 | Potency, µM, usual class: inhibitors | purified Pol-kappa, fluorescent strand-displacement substrate | 920 compounds, 76% hits | AID 720501, 2013
Pol eta inh-2: qHTS for Inhibitors of Polymerase Eta: Confirmatory Assay for Cherry-picked Compounds | Potency, µM, hits mostly inhibitors | Pol eta primer extension, TAMRA/BHQ fluorescence, 10 min | AID 720502, 2013 | shares compounds with Pol eta inh-1 | 2,600 compounds, 64% hits
Numbers stand for hits; – = inactive; ? = inconclusive; · = no result given; [ ] = another dose, or the depositor's remark. Compounds with a hit are over-represented: about 2.3% of the library has one in this group of screens. Calls come from the whole dose curve; as a rule, active = well fitted curve in the direction sought with a large enough effect; inconclusive = small, poorly fitted or top-dose-only effect, or another doubt; inactive = no such curve, though single readings can be large; an effect the other way counts as inactive or inconclusive.

SMILES	WRN inhibitor	Pol kappa inh-1	Pol iota inh	Pol beta inh	Pol eta inh-1	Pol eta inh-2	others
O=C1NC(=O)N(Cc2ccco2)C(=O)/C1=C\c1cccn1CCOc1ccc(Cl)cc1	50µM	28µM	13µM	28µM	14µM	?
NC(=O)CSc1nc2cc(S(=O)(=O)N3CCOCC3)ccc2o1	–	–	–	·	–	·
Cc1cccc(OCCn2cccc2/C=C2/C(=O)NC(=O)N(Cc3ccco3)C2=O)c1	?	28µM	8.9µM	32µM	22µM	76
Oc1ccc2c(c1)[C@@]13CCCCC1[C@@H](C2)N(CC1CCC1)CC3 (stereo partly specified)	·	–	·	·	·	·
O=C1NC(=O)N(c2ccccc2)C(=O)/C1=C/c1ccoc1	?	?	40µM	?	28µM	76
COC(=O)Cn1cc(/C=C2\C(=O)NC(=O)N(c3ccc(OC)cc3)C2=O)c2ccccc21	–	–	?	–	–	·
O=C1NC(=O)N(Cc2ccccc2)C(=O)/C1=C/C=C/c1ccco1	50µM	–	14µM	?	35µM	?
Cc1csc2nc(COC(=O)c3ccccc3NC(=O)c3ccc(F)cc3)cc(=O)n12	·	–	–	–	–	·
Cc1cnc2c(C(=O)O)c(Cl)ccc2c1	·	–	·	·	·	·
CC(C)c1ccc(N2C(=O)NC(=O)/C(=C\C=C\c3ccco3)C2=O)cc1	?	40µM	8.9µM	?	20µM	76
Cc1ccc(-c2[nH]c(=S)[nH]c(=O)c2C#N)cc1	–	–	–	–	–	·
CCn1nc(-c2cccs2)nc2c(=O)n(C)c(=O)nc1-2	–	–	–	–	0.79µM	·	GALK confirm=0.21µM;Redox cycling=0.27µM;HEK293 tox=?
Cc1ccc(/C=C2\C(=O)NC(=S)N(c3ccc(F)cc3)C2=O)o1	?	25µM	?	16µM	13µM	30	Pol kappa inh-2=17
Cn1cccc1/C=C1\C(=O)NC(=O)N(CCC2=CCCCC2)C1=O	–	–	?	–	–	·
O=C1NC(=O)N(CCC2=CCCCC2)C(=O)/C1=C\c1cccs1	?	–	40µM	?	20µM	?
CN1C(=O)/C(=C/c2cccn2-c2ccc3ccccc3c2)C(=O)NC1=S	–	32µM	8.9µM	22µM	4µM	?
CCC1(O)C(=O)OCc2c1cc1n(c2=O)Cc2cc3cc(O)ccc3nc2-1 (stereo unspecified)	–[11.6 µM]	?	22µM	·	18µM	76
Nc1cccc2c(O)cccc12	–	–	–	·	–	·
COc1ccc(N2C(=O)/C(=C/C=C/c3ccccc3[N+](=O)[O-])C(=O)NC2=S)cc1	25µM	?	16µM	20µM	22µM	?
Cc1cc(/C=C2/C(=O)NC(=O)N(Cc3ccco3)C2=O)c(C)n1-c1ccccc1	?	71µM	2.2µM	18µM	35µM	76
CCc1ccc(N2C(=O)NC(=O)/C(=C/c3cccn3CCOc3ccc(C(C)CC)cc3)C2=O)cc1 (stereo unspecified)	–	–	?	–	–	·
NCCc1cc(O)c(O)cc1O	?	0.71µM	1.4µM	·	56µM	67
COCCCNC(=O)Cn1cc(/C=C2\C(=O)NC(=O)N(c3ccccc3F)C2=O)c2ccccc21	–	–	–	–	–	·
O=C(c1cccc2ccccc12)C1CCCN(C2CCC2)C1 (stereo unspecified)	–	?	?	–	?	?
Cc1ccc(NS(=O)(=O)c2ccc(Cl)c(N=Nc3c(O)[nH]c(=O)[nH]c3=O)c2)cc1Cl	–[11.6 µM]	–	?	·	22µM	·	Pol kappa inh-2=60
SMILES	WRN inhibitor	Pol kappa inh-1	Pol iota inh	Pol beta inh	Pol eta inh-1	Pol eta inh-2	others
COc1cccc(N2C(=O)/C(=C/c3ccc(C)o3)C(=O)NC2=S)c1	?	–	?	45µM	13µM	60	Pol kappa inh-2=30
Cc1ccc(S(=O)(=O)N2CCN(Cc3ccsc3)CC2)cc1	–	–	–	–	?	·
O=C1NC(=S)N(Cc2ccco2)C(=O)/C1=C\c1cccs1	·	·	·	1.1µM	·	·	GALK confirm=?;Redox cycling=–;HEK293 tox=–
C[C@H](CCC(=O)O)[C@H]1CC[C@@H]2[C@H]3CC[C@H]4C[C@H](O)CC[C@]4(C)[C@@H]3CC[C@@]21C	·	–[19.4 µM]	·	·	·	·
O=C1NC(=O)N(c2ccccc2)C(=O)/C1=C\c1ccccc1[N+](=O)[O-]	?	–	?	–	–	·
O=c1[nH]c(=O)n(Cc2ccco2)c(O)c1/C=N/N1CCCCC1	?	89µM	?	?	20µM	38	Pol kappa inh-2=24
Clc1ccc(CC[C@H](Cn2ccnc2)Sc2c(Cl)cccc2Cl)cc1	·	–[12 µM]	·	·	·	·
CN(C)[C@@H]1C(=O)C(C(N)=O)=C(O)[C@@]2(O)C(=O)C3=C(O)c4c(O)ccc(Cl)c4[C@@](C)(O)[C@H]3C[C@@H]12	–	–	–	–	–	·
CN[C@@H]1C[C@H](c2ccc(Cl)c(Cl)c2)c2ccccc21	·	–[19.4 µM]	·	·	·	·
CCN(CC)c1ccc(/C=C2/C(=O)NC(=O)N(Cc3ccco3)C2=O)cc1	56µM	50µM	22µM	–	10µM	?
CC[C@@]1(O)C(=O)OCc2c1cc1n(c2=O)Cc2cc3ccccc3nc2-1	·	–	–	–	–	·
Cn1cccc1/C=C1/C(=O)NC(=O)N(C(C)(C)C)C1=O	–	–	–	–	–	·
C/C(=C/CCC(C)[C@H]1CC[C@@]2(C)C3=C(CC[C@]12C)[C@@]1(C)CCC(=O)C(C)(C)[C@@H]1CC3)C(=O)O (stereo partly specified)	79µM	–	–	–	79µM	?
COc1ccc(-c2nn3c(=O)cc(CN4CCN(S(=O)(=O)c5ccc(C)cc5)CC4)nc3s2)cc1	·	–	–	–	–	·
COc1ccc(NS(=O)(=O)c2cc(N=Nc3c(O)[nH]c(=O)[nH]c3=O)ccc2Cl)cc1	?	–	–	·	–	·

Screens deposited in PubChem by National Center for Advancing Translational Sciences (NCATS).
